Measured values: PubChem BioAssay AID1053197 (The Scripps Research Institute Molecular Screening Center, 2014)
About 2,600 (0.7%) of roughly 370,000 compounds were called active.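 Rule for the calls: active = inhibition above a cutoff: mean of compounds within the control limits plus 3 SD of those (cut at about 17% in these data); inactive = the rest.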 For the sample, actives were picked, then their nearest neighbours and some compounds at random.

These molecules were tested against Sialate O-acetylesterase (Homo sapiens) (UniProt Q9HAT2) (assay: blockers of sialate O-acetylesterase activity-probe labeling – biochemical, fluorescence polarization, FP-Rh probe, 1536-well HTS, primary screen (AID 1053197;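 note: 0% = plate median of compound wells and 100% = probe without SIAE protein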)). Conditions: SIAE FP-Rh probe binding, at 9.66 µM, active compounds read high.
Sialate O-acetylesterase (Homo sapiens), sequence (Q9HAT2 whole entry, looked up): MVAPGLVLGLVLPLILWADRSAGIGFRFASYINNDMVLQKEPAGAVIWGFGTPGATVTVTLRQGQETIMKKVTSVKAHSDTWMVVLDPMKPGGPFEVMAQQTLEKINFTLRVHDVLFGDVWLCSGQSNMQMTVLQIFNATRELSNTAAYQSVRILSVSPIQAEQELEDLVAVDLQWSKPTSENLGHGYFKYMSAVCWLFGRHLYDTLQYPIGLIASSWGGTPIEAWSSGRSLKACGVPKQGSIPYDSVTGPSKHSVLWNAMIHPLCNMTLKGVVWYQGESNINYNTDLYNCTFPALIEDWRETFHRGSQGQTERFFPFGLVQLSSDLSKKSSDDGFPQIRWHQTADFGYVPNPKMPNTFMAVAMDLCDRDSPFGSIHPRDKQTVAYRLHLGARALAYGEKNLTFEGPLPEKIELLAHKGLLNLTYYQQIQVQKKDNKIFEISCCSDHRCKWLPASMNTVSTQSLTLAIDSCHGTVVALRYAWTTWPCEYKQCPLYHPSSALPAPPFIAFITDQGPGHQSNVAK
For `COC(=O)[C@H](C(C)C)N(CCCc1cn(Cc2ccccc2)nn1)S(=O)(=O)c1ccc(F)cc1Br`, the inhibition was -3.32% (inactive).
In the case of `COc1cc(C(=S)NC2CCCCC2)ccc1O`, the inhibition is reported as 2.61% (inactive).
With `COc1cc(NC(=O)C2CCCN(S(=O)(=O)c3ccc(C(C)(C)C)cc3)C2)cc(OC)c1` (configuration not stated) the inhibition was -0.78% (inactive).
In the case of `Cc1cccc(N2C(=O)SC(SC(=Nc3ccccc3)Nc3ccccc3)C2=O)c1` (configuration not stated), the inhibition is reported as 18.1% (active).
For `CC(C)c1cc(N=O)cc(C(C)C)c1O`, the inhibition was 25.2% (active).
In the case of `CCOC(=O)[C@]12CCCC=C1N(CCCOC)C(=O)[C@@H]2CC(=O)N1CCOCC1`, the inhibition is reported as -6.36% (inactive).
With `Fc1ccc2nc(COCc3nc4ccc(F)cc4[nH]3)[nH]c2c1` the inhibition was -7.18% (inactive).
In the case of `Cc1cc2nc3c(=O)[nH]c(=O)nc-3n(C[C@H](O)[C@H](O)[C@H](O)CO)c2cc1C`, the inhibition is reported as 6.59% (inactive).
With `CCOc1cc(N2CCOCC2)c(OCC)cc1NC(=O)C1=NN(c2cccc(C)c2)C(=O)CC1` the inhibition was 7.16% (inactive).
With `CC(=O)Nc1ccc(OC[C@@H](O)CN2CCC(C(O)(c3ccccc3)c3ccccc3)CC2)cc1` the inhibition was -6.43% (inactive).
With `COc1ccc(/C=N/Nc2ncnc3sc4c(c23)CCCC4)cc1O` the inhibition was -1.15% (inactive).
`Oc1ccc(/C=N/N(Cc2ccccc2)c2ccccc2)cc1` was tested, and the inhibition was 19.4% (active).
`C=CCOC/C=C/C#CCN(CC=C)Cc1ccc(OC)cc1OC` was tested, and the inhibition was -0.76% (inactive).
For `Oc1ccccc1C1=NN(c2ccccc2)C(c2ccccc2)C1` (configuration not stated), the inhibition was 20.5% (active).
In the case of `O=C(O)c1ccccc1N=N/C(=N/Nc1cc(S(=O)(=O)O)ccc1O)c1ccccc1`, the inhibition is reported as 28.9% (active).
`CCCCCN1CCCCC(NC(=O)C(C)CCC)C1=O` (configuration not stated) was tested, and the inhibition was -1.97% (inactive).
With `O=S1(=O)c2c(NCc3ccco3)cccc2Oc2ccccc2CN1Cc1cn(Cc2cccc(C(F)(F)F)c2)nn1` the inhibition was -2.9% (inactive).
With `COc1ccc(CN(CCN2CCOCC2)C(=O)c2ccc(C)cc2)cc1OC` the inhibition was -2.14% (inactive).
In the case of `C=CCN1[C@@H](Cc2ccccc2)COc2cccc(N3CCSCC3)c2S1(=O)=O`, the inhibition is reported as -1.03% (inactive).
For `Cc1ccc(OCc2nnc(SC/C=C/c3ccccc3)n2Cc2ccco2)cc1`, the inhibition was 4.07% (inactive).
With `C/C=C/c1ccc(OCC(=O)OCC(=O)Nc2c(C)nn(-c3ccccc3)c2C)c(OC)c1` the inhibition was 18.3% (active).
With `COc1ccc(C2CC=C(C(=O)O)C(c3ccccc3F)N2S(=O)(=O)c2ccc(C)cc2)cc1OC` (configuration not stated) the inhibition was -2.16% (inactive).
`NC(=O)Cn1cc(/C=N\NS(=O)(=O)c2ccccc2)c2ccccc21` was tested, and the inhibition was 10.5% (inactive).
In the case of `COC(=O)[C@@]12CCCCC3=C1N(CCC3)C(=O)[C@H]2CC(=O)NCc1cccc2ccccc12`, the inhibition is reported as 3.42% (inactive).
In the case of `O=C(NCc1ccc(Cl)cc1)C1CCCN(c2nc3ccccc3o2)C1` (configuration not stated), the inhibition is reported as 1.99% (inactive).
For `CCN(CC)C(=O)CC[C@@H]1CC[C@]2(CCCN(S(=O)(=O)C3CCCCC3)C2)O1`, the inhibition was 0.62% (inactive).
For `Nn1c(SCC(=O)Nc2ccc(S(N)(=O)=O)cc2)nnc1-c1n[nH]c2c1CCC2`, the inhibition was -5.56% (inactive).
In the case of `Cn1cccc1/C=N/NC(=O)CNc1cccc2ccccc12`, the inhibition is reported as 18.6% (active).
With `Nc1ncnc2c1ncn2[C@@H]1O[C@H](C(=O)NCC(F)(F)F)[C@@H](O)[C@H]1O` the inhibition was 51.2% (active).
`Cc1ccccc1NC(=O)Cn1nnc(-c2ccccc2F)n1` was tested, and the inhibition was -1.96% (inactive).
In the case of `O=C1CCN(C(=S)NCCc2ccccc2)CC1`, the inhibition is reported as 17.5% (active).
In the case of `Nc1cccc(S(=O)(=O)Nc2ccc(SC(F)F)cc2)c1`, the inhibition is reported as -5.85% (inactive).
`COc1ccc(C(=O)NNc2cc(C)nc(NNC(=O)c3ccc(OC)cc3)n2)cc1` was tested, and the inhibition was -3.36% (inactive).
With `NS(=O)(=O)c1ccc(NC(=S)NNC(=O)c2cccs2)cc1` the inhibition was 4.71% (inactive).
In the case of `CCCCC[C@H](C)N1C[C@@H](COCc2ccccc2)Oc2cc(N3CC[C@@H](N(C)C)C3)ccc2S1(=O)=O`, the inhibition is reported as 23.3% (active).
For `Cc1ccc(C2Nc3cccc4cccc(c34)N2)cc1`, the inhibition was 29.6% (active).
`O=C(Nc1cc(F)cc(F)c1)OC1CCC12CCC(c1ccccc1)CC2` (configuration not stated) was tested, and the inhibition was -17% (inactive).
For `Cc1ccc(C2=CCN(C)C(=O)N2c2ccc(Cl)cc2)cc1`, the inhibition was -0.37% (inactive).
In the case of `COC(=O)[C@]12C[C@H](CC(=O)NCC34CC5CC(CC(C5)C3)C4)C(=O)N(Cc3ccc(Cl)cc3Cl)C1=C[C@H](COCc1ccccc1)O[C@@H]2C`, the inhibition is reported as -3.29% (inactive).
In the case of `O=C(NC1CCCC1)C1CSCCS(=O)(=O)N1Cc1ccccc1` (configuration not stated), the inhibition is reported as -3.54% (inactive).
With `COc1ccc(NC(=O)CSc2ccc(-c3ccco3)nn2)c(OC)c1` the inhibition was 4.03% (inactive).
In the case of `Cc1ccc(NC(=O)[C@H](Cc2ccccc2)NC(=O)CC[C@H]2O[C@@H](n3ccc(=O)[nH]c3=O)[C@H](O)[C@@H]2O)cc1C`, the inhibition is reported as 0.53% (inactive).
For `O=C(NC1CCCCN(Cc2ccc(Cl)cc2)C1=O)c1ccc(Br)cc1` (configuration not stated), the inhibition was -3.06% (inactive).
`O=C(CNS(=O)(=O)c1ccccc1F)N1CCN(c2ccccn2)CC1` was tested, and the inhibition was 2.08% (inactive).
With `CCCCC(=O)NC(c1ccc(OC)c(OC)c1)c1ccc2cccnc2c1O` (configuration not stated) the inhibition was 15.1% (inactive).
`CC(C)/C=N/NC(=O)c1cc(Br)ccc1O` was tested, and the inhibition was 19.5% (active).
In the case of `CN(CCO)c1cccc2c1S(=O)(=O)N(Cc1cn(Cc3ccc(C(F)(F)F)cc3)nn1)Cc1ccccc1O2`, the inhibition is reported as -1.94% (inactive).
With `COc1ccc2c(c1)CN1CN(CCc3ccccc3)S(=O)(=O)CC21` (configuration not stated) the inhibition was -7.42% (inactive).
`O=C(c1cccnc1)N1CCN(S(=O)(=O)c2cccs2)CC1` was tested, and the inhibition was 4.01% (inactive).
For `O=C(CN1CCCc2ccccc21)NCc1ccc(F)cc1`, the inhibition was 7.37% (inactive).
With `O=S1(=O)c2ccc(Br)cc2OC[C@@H](Cc2ccccc2)N1Cc1cn(Cc2ccco2)nn1` the inhibition was -0.13% (inactive).
In the case of `COc1cc(/C=C/C(=O)OCC(=O)NCCCc2ccccc2)ccc1O`, the inhibition is reported as 9.1% (inactive).
With `COCCNC(=O)Nc1ccc2nc(-c3ccco3)c(-c3ccco3)nc2c1` the inhibition was 37.3% (active).
For `CN1[C@H](Cc2ccccc2)COc2cccc(N3CCSCC3)c2S1(=O)=O`, the inhibition was -5.79% (inactive).
With `CCC(=O)Nc1ccc2c(c1)C(=O)N(C)[C@H]1CC[C@H](CC(=O)NCCOC)O[C@@H]1CO2` the inhibition was -4.02% (inactive).
In the case of `CCCC(=O)NC(=S)Nc1ccc(CN2CCOCC2)cc1`, the inhibition is reported as -1.23% (inactive).
For `N#Cc1ccc(OC[C@@H](O)CN2CCC(C(O)(c3ccccc3)c3ccccc3)CC2)c(F)c1`, the inhibition was -5.05% (inactive).
`O=C(CSc1nc2ccccc2s1)N=Nc1c(O)[nH]c2ccccc12` was tested, and the inhibition was -11.1% (inactive).
With `COc1ccc(-n2c(SCC(=O)Nc3ccccc3-c3ccccc3)nnc2-c2cccnc2)cc1` the inhibition was 4.69% (inactive).
For `Cc1cccc(C2C3=C(CCCC3=O)N=C3c4ccccc4C(=O)C32)c1` (configuration not stated), the inhibition was 6.75% (inactive).
`Cc1ccc(-n2c(COc3ccccc3)nnc2SCC(=O)Nc2ccc3c(c2)OCCO3)cc1` was tested, and the inhibition was -2.64% (inactive).
With `O=C(c1ccccc1)c1ccc(-c2ccccc2C(=O)NC2CCCCN(Cc3ccc(Cl)cc3)C2=O)cc1` (configuration not stated) the inhibition was 1.39% (inactive).
For `CC(c1ccc(N)cc1)c1cn(C)c2ccccc12` (configuration not stated), the inhibition was 10.7% (inactive).
With `Clc1ccc(-n2c(COc3ccccc3)nnc2SCc2nc3ccccc3[nH]2)cc1` the inhibition was -2.83% (inactive).
`C=CCN1C(=O)[C@H](CC(=O)NCCCN2CCCC2=O)[C@@]2(C(=O)OCC)CCCC=C12` was tested, and the inhibition was 4.17% (inactive).
In the case of `Cc1ccc(N=C2NC(=O)/C(=C/C=C/c3ccco3)S2)cc1C`, the inhibition is reported as 27.6% (active).
In the case of `CC(=O)N1CCc2cc(S(=O)(=O)NCCC(=O)N3CCCC3)ccc21`, the inhibition is reported as -1.37% (inactive).
For `COc1ccc(C2CC(c3cccc(OC)c3)=NN2c2ccc(S(N)(=O)=O)cc2)cc1` (configuration not stated), the inhibition was 6.8% (inactive).
With `CCOc1cc(N2CCOCC2)c(OCC)cc1NC(=O)COc1cccc2cccnc12` the inhibition was 25.5% (active).
With `O=C1CC[C@@]23CCCN2C(=O)CCC[C@H]3[C@H]1Cc1ccccc1` the inhibition was 4.29% (inactive).
In the case of `CCC(c1ccc(NC(=O)OC(C)(C)C)cc1)c1cc(OC)cc(OC)c1` (configuration not stated), the inhibition is reported as -2.44% (inactive).
For `COc1ccc2c(C(C)c3ccc(N)cc3)cn(C)c2c1` (configuration not stated), the inhibition was 15.5% (inactive).
For `C=CCN1C(=O)[C@@H](CC(=O)N2CCN(C(=O)c3ccco3)CC2)[C@]2(C(=O)OC)CCCCC=C12`, the inhibition was 2.59% (inactive).
With `C=CCN1[C@H](CC(C)C)COc2cccc(N3CCCC3)c2S1(=O)=O` the inhibition was 6.71% (inactive).
For `CS(=O)(=O)N1CCN(C(=O)CSc2ccccc2)CC1`, the inhibition was -3.36% (inactive).
With `COC(=O)/C(=C1\Oc2ccc(C(C)(C)C)cc2S1)C(F)(F)F` the inhibition was 0.75% (inactive).
With `Cc1ccccc1CS(=O)(=O)Cc1ccc(C(=O)Nc2ccc(Cl)cc2)o1` the inhibition was -4.56% (inactive).
`Cc1ccc(/C=N/NC(=S)NC2CCCCC2)o1` was tested, and the inhibition was 8.46% (inactive).
In the case of `CC1CN(/C=C/C(=O)C(F)(F)F)CC(C)O1` (configuration not stated), the inhibition is reported as 2.43% (inactive).
With `CCC(=O)c1c(CC)c2n3c1=CC[C@H]3CC(Br)C=2` (some centres not stated) the inhibition was -1.56% (inactive).
`Cc1ccc(-n2c(SCC(=O)Nc3ccc(S(=O)(=O)Nc4nccs4)cc3)nnc2-c2cccnc2)cc1` was tested, and the inhibition was -10.3% (inactive).
`C[C@H]1CCC/C=C/C(=O)c2c(O)cc(O)cc2CC(=O)O1` was tested, and the inhibition was 5.43% (inactive).
